# Over roughly 25,000 sequences, “ln(normalized median fluorescence intensity)” has its median near 7.1; the highest 2% begin near 10. The entries come from a sample that favours the highest values as a whole.
# System: PfSIP2 AP2 domain 1 (GST-tagged)
# Test: gcPBM binding intensity (ln(normalized median fluorescence intensity)); higher = stronger DNA binding
# How it was run: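 Binding intensity values are the highest Masliner-normalised natural-log median intensity among replicate spots of either probe orientation. The binding step lasted 1 h in 1× PBS with 1% milk, 0.2 mg/ml BSA, 0.5% salmon testes DNA and 0.03% Triton X-100, using GST-tagged P. falciparum DNA-binding domains expressed in E. coli on an Agilent 4 × 180k array of primer-extended double-stranded 36-bp intergenic genomic probes plus negative controls. Alexa488 anti-GST antibody and a 488 nm scan detected bound protein.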
row,Sequence,gcPBM binding intensity (ln)
1,AGACAATTTTTTAGTACACACATATAGATATATAAA [CACACA_site6832],7.39
2,ATTCTATAGAAACACACACACATGCATGCACCTATA [CACACA_site107],11.7
3,ATGTAAGTTGTGCATTCACACACATATATATATATA [CACACA_site9086],9.26
4,GTATATGAGAAAAAAAGTACATGCACAAAATGTATA [XGTACX_site6441],7.42
5,AAAGAAATAAGGTGCACACATATACAGATATATATA [CACACA_site4399],11.9
6,TTTGTATAGTTGTAGGTGCATATCATTTTTAAATGT [GTGCAC_site9708],10.4
7,TCTTTTTTTTTTTTTTTTTTTTTTTATTTATTCATA [CACACA_negctrl_site1827],6.85
8,AAGTATTATTTTTATGCATGTGAAGTGCAAAATAAA [TGCATGCA_site198],9.56
9,AAAAAAAAAAAAAAAAAAAAAAAAATATATAATTTA [CACACA_negctrl_site583],8.71
10,GTATAGTACAAATAAGTGCATATAAAAGAAATACAG,8.56
11,TTTATAAAATATCTTTCACACATTACTATGTATTAT [CACACA_site5148],6.83
12,TTTTTTTTTATAAATACACACGTACGGGTGCATAAC [CACACA_site8444],11.3
13,TAAAATAATTTATGCATACACACATATATATATATA [CACACA_site4021],9.23
14,TATAATAGTTCATAGGTGCAATATAATAAATTTATA [GTGCAC_site9573],9.98
15,TGTAGTCTGGAGAAACGTACATAGTATCTGGTAGCT [XGTACX_site2538],6.84
16,TTGTATATTTTATGTACACACAATAAGTTAATATAA [CACACA_site4655],7.29
17,ATTTTTTTTTTTTTTTTTTGGTTTTCTTTAGGAGTT [CACACA_negctrl_site1258],6.9
18,ATACGAAAAAATAGACGTACTATGAAATAATAATTT [XGTACX_site8387],6.87
19,CTTAAATTAATTTGGGTGCATATATTTGTACACATT [GTGCAC_site9948],10.9
20,TTTTTTTTTTTTTTTTTTGGTGAGAGAAGAAAATTC [CACACA_negctrl_site950],7.02
21,AAAAAAACATAACAAAATGAAACAAAACAAAAAGAA [GTGCAC_negctrl_site577],7.28
22,ATAAAAATAAAAAGTGTGCACACAAAAATATATATA [GTGCAC_site9931],8.78
23,TATAAACATAAAACCAGTACATATATATTTTTCTTC [XGTACX_site212],6.84

row,Sequence,gcPBM binding intensity (ln)
1,AAAACAATAATATACTGTACATATATATAATAACAT [XGTACX_site6188],7.13
2,AATAAAAAAAAAAATAATATATATGTATAAATATAT [CACACA_negctrl_site1561],6.83
3,ATTTTCTTTCTATGCACACGCACGTATTTGCACCCA [CACACA_site3350],11.9
4,ATTATATATATATTATGTACATATATTGAAGTGGAT [XGTACX_site5916],7.56
5,AAATAACAAAAGAAGGTGCTCATAAAAATTCATACA [GTGCAC_site9864],8.23
6,ATATATATATATATTGTGCACAAAAAAAAATAAGCA,9.29
7,AAATAATATTGAAAAGTGCATATTTTTGTTGATATA,8.42
8,CTTATAAGAATACTAGTGCACATAATTTAACGAAAA,10.6
9,ACATATAATAAAATAGTGCATTGTTAGTTTTATATA,9.85
10,TTATGGTGCATGAAATCACACATTGATATATATGCT [CACACA_site5352],11.3
11,TTTGAATCCTTATATACACACATTATGTAATATTAT [CACACA_site561],7.1
12,TGTTGTATATCTCTATATAGCTATATTGTATATATA [TGCATGCA_negctrl_site323],6.97
13,TCATATATATTATACACACACATATATAAATATATA [CACACA_site967],7.03
14,TTCTCCTAATAGTTAGTGCACTACATAACTAAGAAA,10.8
15,ATTTTTTTTTTTTTTTTAAGACAAACTCTTAATTTA [CACACA_negctrl_site1389],6.78
16,TTTTTTTTTAAGCAAAGGAAATCAAAATAAAAATAT [CACACA_negctrl_site719],7.08
17,ATATATAAATATAGCATACACACAAAAAAATAAAAT [CACACA_site2332],7.11
18,GATAAAATCACTGGTGCATGTAGATATATAATATTA [TGCATGCA_site589],10.5
19,TATGTATTAATGAGAACATGCAAAATAATAAACAAT [TGCATGCA_site362],7.24
20,TGGGCACCCATATACACACACAAATACAATGATAAA [CACACA_site4762],8.64
21,TAATACCATTGTCATGCATGCACATTATTACTCTAA [TGCATGCA_site160],7.38
22,TATGAAAAAATATATACACACATAATAAAGGTATAT [CACACA_site3737],6.9
23,AAAAAAAATTTAATTGCACACAGGAAAATATAATTT [CACACA_site3810],7.01

row,Sequence,gcPBM binding intensity (ln)
1,TTATATTAATTTTGTTGTACTATTTGTGCATTAAAT [XGTACX_site4790],7.42
2,AATACGGCAAACATTAAAAAATATAATAACAATAAA [CACACA_negctrl_site868],6.96
3,TAATCATAACTTGATACGCACACGTTATATAAATAA [CACACA_site1579],7.02
4,TGTGCATAATTTTGTGCACACCACGCTAATAATTTT [CACACA_site2915],10.9
5,AAAAAAAAAACATACACACACACAAATATTTATATA [CACACA_site437],6.94
6,ACAAAATAAACCACGTGTACAAATTTATAATGTGTA [XGTACX_site1153],7.21
7,ATTTATTTCTTGTTAGTGCACTTTCTTTGGTAAAAT,11.1
8,TTTTTTTTTTTTGGATGTACTTAATGAAAATGTTAC [XGTACX_site8980],7.36
9,AATGTGCAAACAAACTGTACTTTTTTTTTTTTTTTT [XGTACX_site928],7.84
10,TTTGATTTTAATGTGTGTACACATTTATTTATATAA [XGTACX_site4806],7.74
11,TAGGGATTATACCACACACACATACACATAAATATA [CACACA_site3178],7.08
12,TTAATTAATTTTTCAGTGCAAATAAAAAATATTTAA,7.78
13,AATAAATATCAATACACACACACAAAAGTGAATAAA [CACACA_site3763],6.99
14,TATATATATAAGTGCACACTGAACCAAGAAAATTAT [CACACA_site3008],10.5
15,TTTTTTTTTTGATGTTGTACATATATATTATATATA [XGTACX_site6377],7.17
16,AAAAAAAATATGAAAACACACATATATAAATAAATA [CACACA_site113],6.89
17,AGAAAAAAACAACATGCACACGCACCCACAAAAAAA [CACACA_site7908],10.2
18,ATATTATAGATATACACACACACATGCATGCACATA [CACACA_site6203],8.64
19,CACCCCCACAGACACACACACACACCGATATATATA [CACACA_site8010],7.89
20,TTTTTCTCTTTAAGGTGTACAATAATACAGTAACCA [XGTACX_site300],7.44
21,TATATATATATATGTGCACACATAATAAAAAAAAAA [CACACA_site3830],9.64
22,TTAAAAATAAATTCATGTACATAATATATATATATA [XGTACX_site7908],9.25
23,ATATGGTGATATAGGTGTACATTTTGATGCTTATTT [XGTACX_site4283],6.95

row,Sequence,gcPBM binding intensity (ln)
1,TAAATATAAAAATGCACACACACAAAAAAAAAAAAA [CACACA_site895],7.44
2,TTTAATATTATTATTTTACACACTTTTTTCCTTTTA [CACACA_site8780],6.64
3,ATATATATATATATAGTGCATAATGTTTTAATAGAT,9.54
4,AAAGAAATATATACAAAAATATGAACAATTTATTAT [XGTACX_negctrl_site78],6.81
5,CTTATTTTGTTATAAGTGCATTTTTTAAAATTTCTT,9.64
6,CTGTCTGCAGATATGGTGCATTTGTAAGATCTTACA [GTGCAC_site9870],10.4
7,AACTGTACAATTTTTGTGCACAATAATTATTAATAT [GTGCAC_site9462],8.74
8,TTTTGTTTTAATTTTATTTGATTTTATTTGATTTAT [CACACA_negctrl_site692],6.69
9,ATATAATCAACTGCAAAGGTTTAAAAGGAAAAAATA [CACACA_negctrl_site989],6.79
10,ATATATCATATTATAGTGCATTTATAATAATATTAT,9.33
11,TATAAATATATGTATGCACACATTTTTTTTGGAAAA [CACACA_site1070],8.1
12,TCGAATATCTTATAGGTGCATCATAAATACATATGT,10.8
13,ACGTTAGGCTTATTTGCACACTTGTATTAAAATTTT [CACACA_site4854],7.27
14,ATCTATATCTATAATACACACATCATAAAATATGTA [CACACA_site7230],7.19
15,ATATTATATATATACACACACACATGCATGCACCTA [CACACA_site106],11.1
16,AAAATTTCAATAAATACACACATATATATATATATT [CACACA_site1685],7.07
17,TTTTTTACTTTTGAGACATTTCATATTTTTATTCAC [GTGCAC_negctrl_site730],6.91
18,ATGAAATATTTATTTGTGCACTTAATTTGTTGGAAA,10.4
19,ATATAAATACGGTGTGCACACACATAATATATATAT [CACACA_site2271],8.98
20,TCCTATGATGATGATAGTACATATGAGTTCAAAAAA [XGTACX_site273],6.81
21,AAAAAAAAAAGAAACACACACATTTGTCTATAATAT [CACACA_site7063],6.8
22,ACATTAACATTGTTGGTGCAAAATTAATATGTTTTT [GTGCAC_site9673],9.77
23,AAAAAAAAAAAAAAAGTGCATTAATAAATTTTAATA,9.57
